According to PubChem BioAssay (NCATS):
Records with an inconclusive call do not appear. The source holds several records for some structures; these can differ, active in one and inactive in another. Calls of active or inactive are those of the source. The call rests on the fitted dose curve; in most records, active means well fitted curve in the direction sought with a large enough effect; inconclusive means small, poorly fitted or top-dose-only effect, or another doubt; inactive means no such curve, though single readings can be large; an effect the other way counts as inactive or inconclusive.

What was measured:
[1] = system: MCC-26; assay: qHTS assay to identify novel small-molecules to repurpose for Merkel cell carcinoma treatment (AID 1296009); conditions: MCC and control cell lines, CellTiter-Glo viability, 72 h; series mostly up to 46 µM; further: nearly all actives have a fitted effect of over 60% in size
How it was run: (§1)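 CellTiter-Glo luminescence after 72 hr compound exposure at 37 degree celsius gave cell viability. Libraries NPC and MIPE were run as 8- and 11-point dose responses; RLUs normalized to DMSO (negative) and no-cell (cytotoxicity) controls.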

[2] = system: MKL-2; assay: as above; conditions: MCC and control cell lines, CellTiter-Glo viability, 72 h; series mostly up to 46 µM
How it was run: as §1

[3] = system: UISO; assay: as above; conditions: MCC and control cell lines, CellTiter-Glo viability, 72 h; series mostly up to 46 µM
How it was run: as §1

[4] = system: CASKI; assay: Primary qHTS to identify gynecologic anti-cancer compounds using libraries of approved drugs and bioactive compounds (AID 1345084); conditions: Gynecologic cancer cell panel viability, ATPlite luminescence, 48 h; series mostly up to 57.5 µM; further: nearly all actives have a fitted effect of over 55% in size
How it was run: (§2)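 Measured: luminescence after ATPlite addition (15 min, RT). Exposure: 48 h, 37 C, 5% CO2.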

[5] = system: JEG-3; assay: as above; conditions: Gynecologic cancer cell panel viability, ATPlite luminescence, 48 h; series mostly up to 57.5 µM
How it was run: as §2

[6] = system: Tov112D; assay: as above; conditions: Gynecologic cancer cell panel viability, ATPlite luminescence, 48 h; series mostly up to 57.5 µM
How it was run: as §2

[7] = system: C33A; assay: as above; conditions: Gynecologic cancer cell panel viability, ATPlite luminescence, 48 h; series mostly up to 57.5 µM
How it was run: as §2

[8] = system: CAOV3; assay: as above; conditions: Gynecologic cancer cell panel viability, ATPlite luminescence, 48 h; series mostly up to 57.5 µM
How it was run: as §2

[9] = system: Es-2; assay: as above; conditions: Gynecologic cancer cell panel viability, ATPlite luminescence, 48 h; series mostly up to 57.5 µM
How it was run: as §2

[10] = system: HeLa; assay: as above; conditions: Gynecologic cancer cell panel viability, ATPlite luminescence, 48 h; series mostly up to 57.5 µM
How it was run: as §2

[11] = system: Hek293T; assay: as above; conditions: Gynecologic cancer cell panel viability, ATPlite luminescence, 48 h, control line for the selectivity index; series mostly up to 57.5 µM
How it was run: as §2

[12] = system: SKOV3; assay: as above; conditions: Gynecologic cancer cell panel viability, ATPlite luminescence, 48 h; series mostly up to 57.5 µM
How it was run: as §2

[13] = system: Tov-21-G; assay: as above; conditions: Gynecologic cancer cell panel viability, ATPlite luminescence, 48 h; series mostly up to 57.5 µM
How it was run: as §2

[14] = Drug repurposing screens with cells derived from glioblastoma tumor samples (AID 1345199); conditions: GBM patient neurospheres viability, ATP luminescence, 48 h; further: nearly all actives have a fitted effect of over 40% in size
How it was run: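 Primary testing used CD133+ neurospheres from four GBM patients, seven concentrations, 48 h exposure and ATP-based viability; confirmation added three slower-growing patient lines.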

[15] = system: MCC-13; assay: qHTS assay to identify novel small-molecules to repurpose for Merkel cell carcinoma treatment (AID 1296009); conditions: MCC and control cell lines, CellTiter-Glo viability, 72 h; series mostly up to 46 µM; further: nearly all actives have a fitted effect of over 60% in size
How it was run: as §1

[16] = system: MKL-1; assay: as above; conditions: MCC and control cell lines, CellTiter-Glo viability, 72 h; series mostly up to 46 µM
How it was run: as §1

[17] = system: WaGa; assay: as above; conditions: MCC and control cell lines, CellTiter-Glo viability, 72 h; series mostly up to 46 µM
How it was run: as §1

[18] = system: OV90; assay: Primary qHTS to identify gynecologic anti-cancer compounds using libraries of approved drugs and bioactive compounds (AID 1345084); conditions: Gynecologic cancer cell panel viability, ATPlite luminescence, 48 h; series mostly up to 57.5 µM; further: nearly all actives have a fitted effect of over 55% in size
How it was run: as §2

[19] = system: PA-1; assay: as above; conditions: Gynecologic cancer cell panel viability, ATPlite luminescence, 48 h; series mostly up to 57.5 µM
How it was run: as §2

[20] = system: NIH3T3; assay: qHTS assay to identify novel small-molecules to repurpose for Merkel cell carcinoma treatment (AID 1296009); conditions: MCC and control cell lines, CellTiter-Glo viability, 72 h; at 44.8 µM (top of the series) unless noted; further: nearly all actives have a fitted effect of over 60% in size
How it was run: as §1

[21] = at 45.9 µM (top of the series), tumour line B
[22] = at 45.9 µM (top of the series), tumour line D
On the % scale 0 is the no-effect control and ±100 the full control effect; potency means the concentration at half of the fitted maximal effect.

Cc1nnc2n1-c1sc(CCc3ccc(CC(C)C)cc3)cc1C(c1ccccc1Cl)=NC2C (configuration not stated)
inactive: Potency [1] | Potency [4] | Potency [5] | Potency [6]
active: Potency [2] 11.9 µM | Potency [3] 16.8 µM

Clc1ccc(CO/N=C(\Cn2ccnc2)c2ccc(Cl)cc2Cl)c(Cl)c1
active: Potency ([14]; tumour line A) 2.82 µM | Potency ([14]; tumour line D) 11.2 µM
inactive: Potency [1] | Potency [7] | Potency [8] | Potency [4] | Potency [9] | Potency [10] | Potency [11] | Potency [5] | Potency [12] | Potency [13] | Potency [6]

O=C1NCN(c2ccccc2)C12CCN(CCCOc1ccc(F)cc1)CC2
inactive: Potency [15] | Potency [16] | Potency [2] | Potency [3] | Potency [17] | Potency [7] | Potency [8] | Potency [4] | Potency [9] | Potency [10] | Potency [5] | Potency [18] | Potency [19] | Potency [12] | Potency [13] | Potency [6]

CN1CCC(N(Cc2ccccc2)c2ccccc2)CC1
inactive: Potency [15] | Potency [1] | Potency [16] | Potency [3] | Potency [7] | Potency [8] | Potency [4] | Potency [9] | Potency [10] | Potency [11] | Potency [5] | Potency [19] | Potency [12] | Potency [13] | Potency [6]

Clc1ccc(CSC(Cn2ccnc2)c2ccc(Cl)cc2Cl)cc1 (configuration not stated)
active: Potency [2] 13.3 µM | Potency [3] 26.6 µM | Potency ([14]; tumour line A) 2.24 µM
inactive: Potency [4] | Potency [9] | Potency [10] | Potency [5] | Potency [19] | Potency [13] | Potency [6]

CCCCCCCCCCCC[N+](C)(C)CCOc1ccccc1
inactive: Potency [5]
active: Potency [1] 23.7 µM | Potency [16] 2.66 µM | Potency [2] 1.06 µM | Potency [3] 9.44 µM | Potency [17] 4.22 µM | Potency [9] 31.6 µM | Potency [10] 31.6 µM | Potency ([14]; tumour line A) 12.6 µM | Potency ([14]; tumour line B) 15.8 µM | Potency ([14]; tumour line D) 11.2 µM

CN(C)C(=S)SSC(=S)N(C)C
active: Potency [1] 0.299 µM | Potency [16] 0.596 µM | Potency [2] 0.596 µM | Potency [3] 0.211 µM | Potency [17] 0.668 µM | Potency [7] 1.26 µM | Potency [8] 11.2 µM | Potency [12] 1.58 µM | Potency [6] 12.6 µM | Potency ([14]; tumour line A) 35.5 µM | Potency ([14]; tumour line B) 35.5 µM
inactive: Potency [4] | Potency [10]

CC[C@H](O)C(C[C@H](C)N(C)C)(c1ccccc1)c1ccccc1
active: Potency ([14]; tumour line A) 44.7 µM | Potency ([14]; tumour line D) 70.8 µM
inactive: Potency [7] | Potency [9] | Potency [10] | Potency [11] | Potency [5] | Potency [19] | Potency [13] | activity, negative = cell killing ([14]; at 108 µM (top of the series), tumour line B) -29.7%

C[C@]12Cc3nonc3C[C@@H]1CC[C@@H]1[C@@H]2CC[C@@]2(C)[C@H]1CC[C@]2(C)O
active: Potency [17] 18.8 µM | Potency [10] 2.82 µM | Potency ([14]; tumour line A) 12.6 µM
inactive: Potency [15] | Potency [1] | Potency [7] | Potency [4] | Potency [9] | Potency [11] | Potency [5] | Potency [18] | Potency [12] | Potency [13] | Potency [6] | activity, negative = cell killing [14, 21] -26.1%

c1ccc2c(c1)Sc1ccccc1N2CC1CN2CCC1CC2 (configuration not stated)
active: Potency [16] 23.7 µM | Potency [2] 11.9 µM | Potency [3] 26.6 µM | Potency [9] 35.5 µM | Potency [11] 31.6 µM | Potency [18] 28.2 µM | Potency [12] 28.2 µM

CC(CC(C#N)(c1ccccc1)c1ccccc1)N(C)C (configuration not stated)
active: Potency [17] 43.3 µM
inactive: Potency [1] | Potency [16] | Potency [7] | Potency [4] | Potency [9] | Potency [10] | Potency [11] | Potency [5] | Potency [19] | Potency [13] | Potency [6]

CNC(=O)Oc1cccc2ccccc12
inactive: Potency [7] | Potency [8] | Potency [4] | Potency [9] | Potency [10] | Potency [11] | Potency [5] | Potency [19] | Potency [12] | Potency [13] | Potency [6]
active: Potency ([14]; tumour line A) 35.5 µM

CCC1(c2cnc[nH]2)Cc2ccccc2C1
inactive: activity, negative = cell killing [14, 22] -24.8%

C=CCOC(Cn1ccnc1)c1ccc(Cl)cc1Cl (configuration not stated)
inactive: Potency [15] | Potency [1] | Potency [16] | Potency [17] | Potency [7] | Potency [8] | Potency [4] | Potency [9] | Potency [11] | Potency [5] | Potency [13] | Potency [6] | activity, negative = cell killing [14, 21] -23.6% | activity, negative = cell killing [14, 22] -33.6%
active: Potency ([14]; tumour line A) 20 µM

COc1ccc2c3c1O[C@H]1[C@@H](O)C=C[C@H]4[C@@H](C2)N(C)CC[C@@]341
inactive: activity, negative = cell killing ([14]; at 91.6 µM (top of the series), tumour line B) -11% | activity, negative = cell killing ([14]; at 91.6 µM (top of the series), tumour line D) -4.9%
active: Potency [15] 23.8 µM | Potency [16] 10.7 µM | Potency [2] 2.12 µM | Potency [3] 15 µM | Potency [17] 5.34 µM | Potency [4] 31.6 µM | Potency ([14]; tumour line A) 44.7 µM

CCC(=O)C(CCN(C)C)(c1ccccc1)c1ccccc1
inactive: Potency [15] | Potency [1] | Potency [16] | Potency [3] | Potency [7] | Potency [8] | Potency [4] | Potency [9] | Potency [10] | Potency [11] | Potency [5] | Potency [18] | Potency [19] | Potency [12] | Potency [13] | Potency [6]

CC(=O)OC1(c2ccccc2)CCN(CCc2ccccc2)CC1
active: Potency [3] 24.8 µM
inactive: Potency [16] | Potency [7] | Potency [9] | Potency [10] | Potency [11] | Potency [5] | Potency [19] | Potency [13] | Potency [6]

C[C@@H]1O[C@@H](O[C@@H]2C=C3CC[C@@H]4[C@H](CC[C@]5(C)[C@@H](c6ccc(=O)oc6)CC[C@]45O)[C@@]3(C)CC2)[C@H](O)[C@H](O)[C@H]1O
active: Potency [15] 0.0033 µM | Potency [16] 0.0094 µM | Potency [2] 0.0084 µM | Potency [3] 0.0038 µM | Potency [17] 0.0027 µM
inactive: Potency [5]

CC1COC2(c3ccccc3Cl)c3cc(Cl)ccc3NC(=O)CN12 (configuration not stated)
inactive: Potency [15] | Potency [1] | Potency [16] | Potency [3] | Potency [7] | Potency [8] | Potency [4] | Potency [9] | Potency [10] | Potency [11] | Potency [5] | Potency [19] | Potency [12] | Potency [13] | Potency [6]

CC(C)[N+](C)(CCC(C(N)=O)(c1ccccc1)c1ccccc1)C(C)C
inactive: Potency [15] | Potency [1] | outcome [20] | Potency [3] | Potency [8] | Potency [4] | Potency [9] | Potency [10] | Potency [11] | Potency [5] | Potency [19] | Potency [12] | Potency [13] | Potency [6] | activity, negative = cell killing ([14]; at 21.2 µM (top of the series), tumour line B) -18% | activity, negative = cell killing ([14]; at 21.2 µM (top of the series), tumour line D) -25.8%
active: Potency [17] 23.7 µM

N#Cc1nn(-c2c(Cl)cc(C(F)(F)F)cc2Cl)c(N)c1S(=O)C(F)(F)F (configuration not stated)
inactive: Potency [15] | Potency [1] | Potency [7] | Potency [4] | Potency [9] | Potency [10] | Potency [5] | Potency [18] | Potency [19] | Potency [13] | Potency [6] | activity, negative = cell killing [14, 21] -25.5%
active: Potency [2] 23.7 µM
